Measured values as given in PubChem BioAssay AID1851 (National Center for Advancing Translational Sciences (NCATS), 2009).
About 5,800 (36%) of roughly 16,000 compounds were called active. Inconclusive results (about 23%) are left out. Calls come from the whole dose curve; as a rule, active = well fitted curve in the direction sought with a large enough effect; inconclusive = small, poorly fitted or top-dose-only effect, or effect the other way; inactive = no such curve, though single readings can be large or run the other way. This is one part of the list.

Target: Cytochrome P450 2C19 (Homo sapiens) (UniProt P33261)
Experiment: Cytochrome panel assay with activity outcomes
Settings: recombinant CYP, pro-luciferin dealkylation, luminescence, p450-cyp2c19; series mostly up to 57.1 µM
% is set by controls: 0 for no effect and ±100 for the full control effect.

Chain of Cytochrome P450 2C19 (Homo sapiens) (P33261 whole entry, looked up): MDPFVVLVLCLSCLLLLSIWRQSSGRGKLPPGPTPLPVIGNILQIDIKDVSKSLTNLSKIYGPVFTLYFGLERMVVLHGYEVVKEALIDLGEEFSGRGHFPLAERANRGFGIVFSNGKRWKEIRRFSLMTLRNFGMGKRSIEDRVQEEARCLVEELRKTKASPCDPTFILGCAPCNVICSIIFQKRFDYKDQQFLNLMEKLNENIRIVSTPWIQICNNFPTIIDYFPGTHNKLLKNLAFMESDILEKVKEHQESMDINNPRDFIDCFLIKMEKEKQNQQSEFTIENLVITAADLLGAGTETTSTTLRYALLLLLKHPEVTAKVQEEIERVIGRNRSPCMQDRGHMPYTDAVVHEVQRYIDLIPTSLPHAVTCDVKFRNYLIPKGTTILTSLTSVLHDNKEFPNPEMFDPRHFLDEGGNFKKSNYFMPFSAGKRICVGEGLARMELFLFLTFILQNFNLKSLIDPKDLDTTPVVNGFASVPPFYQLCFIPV

AC50, inactive:
CN(C)N1C(N)=C(C#N)C(c2cccnc2)C2=C1CC(C)(C)CC2=O (stereo not drawn)
O=C(O)CC[C@@H](C(=O)O)N1C(=O)c2ccccc2C1=O
O=C(CCn1nc(-c2ccc(Cl)cc2)ccc1=O)NCc1ccccn1
O=C(Nc1cccc(-c2cn3cccnc3n2)c1)c1ccco1
CCCNC(=O)c1c(C)cc(=O)oc1C
Cc1c(-c2ccc(O)cc2)nn(-c2ccc(O)cc2)c1-c1ccc(OCCN2CCCCC2)cc1
CC(C)C[C@H](NC(=O)[C@@H](O)[C@H](N)Cc1ccccc1)C(=O)O
FC(F)(F)c1ccccc1-n1ccnc1
CCN(CC)CCCCCCCCOC(=O)c1cc(OC)c(OC)c(OC)c1
N#CCCn1c(=O)c(-c2ccccc2)nc2cnc(Oc3cccc(Cl)c3)nc21
O=C(c1cnccn1)N1CCC[C@@]2(CCN(C(c3ccccc3)c3ccccc3)C2)C1
N#CCCn1c(=O)c(-c2ccc(Cl)cc2)nc2cnc(Oc3cccc(Cl)c3)nc21
CCCn1nnnc1-c1cc(Cl)cc(Cl)c1
CC(C)NC[C@H](O)c1ccc2ccccc2c1
Cc1nc2cnc(N(C)C)nc2n(Cc2cccs2)c1=O
CN1CCN(c2ncc3nc(-c4cc(F)cc(F)c4)c(=O)n(C4CC4)c3n2)CC1
O=C(N/N=C/c1ccc(F)cc1)c1ccc(Br)cc1
Fc1cccc(C2NC(=S)NC3=C2N2CCC3CC2)c1 (stereo not drawn)
Cc1cnc(CNc2ccnc(-c3ccoc3)n2)cn1
Cc1ccccc1OCC(O)Cn1c(NCc2ccccc2)nc2c1c(=O)[nH]c(=O)n2C (stereo not drawn)
CCN1CCC[C@H]1CNC(=O)c1c(OC)ccc(Br)c1OC
CCCCN1C(=O)CC(Sc2ccccc2C(=O)O)C1=O (stereo not drawn)
CCCC(=O)Nc1nc2n(n1)C(c1ccccc1)CC(=O)N2 (stereo not drawn)
Cc1c(NC(=O)CSc2nnnn2C)c(=O)n(-c2ccccc2)n1C
O=C(O)c1ccccc1OP(=O)(O)O

AC50, active:
Cn1c(=O)[nH]c(=O)c2c1nc(CN(Cc1ccccc1)Cc1ccccc1)n2CCN1CCOCC1 14.1 µM
COc1ccc(-c2csc3c2[N+]2=CCC=C2C3=O)cc1 3.98 µM
CC(=O)OCc1c(C(F)(F)F)nn(C)c1Sc1ccccc1 0.891 µM
Cc1ccc(N=Cc2cc(C)n(C3CCCC3)c2C)cc1 17.8 µM
Oc1c(Cl)cc(C(c2cc(Cl)c(O)c(Cl)c2)C(c2cc(Cl)c(O)c(Cl)c2)c2cc(Cl)c(O)c(Cl)c2)cc1Cl 2.51 µM
CN(Cc1ccco1)c1cc(-c2ccccc2Cl)ncn1 7.94 µM
CCCn1nnnc1NC(=O)COc1ccc(Cl)cc1C 7.94 µM
CN(C)c1ccc(NC(=O)CSc2nc(N)c(C(=O)Nc3ccc(N(C)C)cc3)s2)cc1 11.2 µM
FC(F)(F)c1ccccc1-c1nc(Nc2ccncc2)c2ccccc2n1 2 µM
OCCNCCCOc1cccc(Cl)c1Cl 3.98 µM
S=c1[nH]nc(C2CCCCC2)n1/N=C/c1cccs1 0.708 µM
Cc1cccc(OCCCC(=O)Nc2ccccc2C(F)(F)F)c1 7.08 µM
Cc1ccc(C(=O)C(OC(=O)CNS(=O)(=O)c2ccccc2)c2ccccc2)cc1 (stereo not drawn) 10 µM
C[C@H](CO)NC(=O)[C@H](C)[C@H]1C[C@]1(C)[C@H](NC(=O)OCc1ccccc1)c1ccccc1 0.631 µM
CCn1c(COc2ccccc2)nnc1SCC(=O)Nc1cc(OC)ccc1OC 2.82 µM
Fc1ccc(SCCc2ccncc2)cc1 0.447 µM
C=CC(=O)NC(NC(=O)C=C)c1ccc(Br)cc1 15.8 µM
CCOc1c(OC(C)=O)ccc(/C=C/c2ccc3cccc(OC(C)=O)c3n2)c1[N+](=O)[O-] 10 µM
Fc1ccc2nc(Nc3nc4c(s3)CCCC4)sc2c1 17.8 µM
COc1cccc(-c2nc(NCCc3c[nH]c4ccc(OC)cc34)c3ccccc3n2)c1 1.58 µM
Brc1ccc(-c2nnc(-c3ccccc3)c(N3CCSCC3)n2)cc1 14.1 µM
COC(=O)c1sccc1-c1ccc(C(=O)Nc2cccc(Cl)c2)o1 3.16 µM
CCOC(=O)C1=C(O)C(=O)N(Cc2ccccc2)C1 15.8 µM

activity, negative = inhibition, inactive:
CO/N=C(\C(=O)N[C@@H]1C(=O)N2C(C(=O)O)=C(COC(N)=O)CS[C@@H]12)c1ccco1 3.25% [at 25.6 µM]
CO[C@@H]1/C=C\CC(=O)N[C@@H](C)C(=O)OC[C@@H](OC)[C@H](C)CCCC(=O)OC[C@H]1C -3.19% [at 11.4 µM]
Nc1nc(-c2cccc([N+](=O)[O-])c2)cc(-c2cc(-c3cccc([N+](=O)[O-])c3)nc(N)n2)n1 14.8% [at 11.4 µM]
C[C@@H]1C[C@H](C)CN(S(=O)(=O)c2cc(Cl)c(Oc3ccc([N+](=O)[O-])cc3Cl)c(Cl)c2)C1 -27.5% [at 11.4 µM]
O=[N+]([O-])c1ccc(NN=C2c3ccccc3Cc3ccccc32)c([N+](=O)[O-])c1 -15.8% [at 11.4 µM]
CO[C@@H](C(C)C)[C@@H](C)[C@@H]1OC(=O)C[C@@H]1O 2.42% [at 11.4 µM]
FC(F)(F)c1cccc(-c2nc3nc(Cl)c(Cl)nc3[nH]2)c1 -19.6% [at 11.4 µM]
CC(C)C(=O)Cc1ccc2ccccc2n1 6.88% [at 11.4 µM]
C/C(=C\c1ccc(Cl)cc1)C(C)(C)C(=O)O -25.9% [at 11.4 µM]
O=C(O)c1c2c(c(O)c3c1CN(C1CCCCC1)CO3)OCN(C1CCCCC1)C2 22.2% [at 11.4 µM]
